# Measurements reported in paper PMC7862700, “An all-to-all approach to the identification of sequence-specific readers for epigenetic DNA modifications on cytosine”.
# How the values were obtained:
# Test in all cases: DAPPL (digital affinity profiling via proximity ligation, sequencing); 10 mM Tris-HCl pH 7.5, 50 mM NaCl, 1 mM DTT, 4% glycerol, room temperature, 30 min; GST-TFs on glutathione beads, 16-mer random dsDNA library, 0.1% formaldehyde crosslink after washing; high values mean tight binding
# Conditions in all cases: protein: recombinant; tags: N-terminal GST; dsDNA, one strand shown
# [1] = biological target: T1, ELK1 (Homo sapiens, UniProt P19419 1-428)
# T1 sequence: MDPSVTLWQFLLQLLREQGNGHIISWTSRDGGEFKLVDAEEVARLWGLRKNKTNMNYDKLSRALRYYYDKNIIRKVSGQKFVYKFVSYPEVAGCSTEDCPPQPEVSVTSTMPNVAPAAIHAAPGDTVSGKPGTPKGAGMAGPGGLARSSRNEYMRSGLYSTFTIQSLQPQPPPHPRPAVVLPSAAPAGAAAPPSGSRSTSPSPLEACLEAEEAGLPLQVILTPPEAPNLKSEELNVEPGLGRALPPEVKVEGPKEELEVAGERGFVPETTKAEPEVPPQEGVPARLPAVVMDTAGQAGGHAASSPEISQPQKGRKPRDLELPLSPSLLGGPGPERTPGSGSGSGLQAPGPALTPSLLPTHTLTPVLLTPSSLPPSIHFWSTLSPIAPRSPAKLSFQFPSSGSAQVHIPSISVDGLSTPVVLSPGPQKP
# In short: (§1)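 Pools were built from human transcription factors expressed in yeast as GST fusions, captured on glutathione beads and DNA-barcoded, along with a tag-only sample. Incubation with 200 nmole of a 16-mer random double-stranded DNA library lasted 30 min at room temperature in Tris/NaCl/DTT/glycerol buffer, and was followed by washing, 0.1% formaldehyde crosslinking, proximity ligation, PCR amplification and Illumina NextSeq500 sequencing. Binding signal is the quotient of each hexamer's read frequency for a factor and its frequency for the tag-only sample.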
# [2] = biological target: T2, GABPA (Homo sapiens, UniProt Q06546 1-454)
# T2 sequence: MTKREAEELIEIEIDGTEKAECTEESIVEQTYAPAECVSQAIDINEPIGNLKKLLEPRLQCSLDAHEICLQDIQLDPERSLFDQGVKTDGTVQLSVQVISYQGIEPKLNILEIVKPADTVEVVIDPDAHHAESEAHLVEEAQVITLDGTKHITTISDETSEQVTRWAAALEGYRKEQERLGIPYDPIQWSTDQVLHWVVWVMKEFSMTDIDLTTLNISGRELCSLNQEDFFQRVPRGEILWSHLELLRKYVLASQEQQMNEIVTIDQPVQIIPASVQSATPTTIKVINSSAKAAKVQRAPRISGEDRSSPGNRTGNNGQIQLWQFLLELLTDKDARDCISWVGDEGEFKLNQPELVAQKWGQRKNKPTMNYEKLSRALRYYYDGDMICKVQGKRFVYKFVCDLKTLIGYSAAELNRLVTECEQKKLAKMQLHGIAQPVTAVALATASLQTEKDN
# In short: as §1
# [3] = biological target: ELF1 (Homo sapiens, UniProt P32519 1-619)
# ELF1, sequence (P32519 whole entry): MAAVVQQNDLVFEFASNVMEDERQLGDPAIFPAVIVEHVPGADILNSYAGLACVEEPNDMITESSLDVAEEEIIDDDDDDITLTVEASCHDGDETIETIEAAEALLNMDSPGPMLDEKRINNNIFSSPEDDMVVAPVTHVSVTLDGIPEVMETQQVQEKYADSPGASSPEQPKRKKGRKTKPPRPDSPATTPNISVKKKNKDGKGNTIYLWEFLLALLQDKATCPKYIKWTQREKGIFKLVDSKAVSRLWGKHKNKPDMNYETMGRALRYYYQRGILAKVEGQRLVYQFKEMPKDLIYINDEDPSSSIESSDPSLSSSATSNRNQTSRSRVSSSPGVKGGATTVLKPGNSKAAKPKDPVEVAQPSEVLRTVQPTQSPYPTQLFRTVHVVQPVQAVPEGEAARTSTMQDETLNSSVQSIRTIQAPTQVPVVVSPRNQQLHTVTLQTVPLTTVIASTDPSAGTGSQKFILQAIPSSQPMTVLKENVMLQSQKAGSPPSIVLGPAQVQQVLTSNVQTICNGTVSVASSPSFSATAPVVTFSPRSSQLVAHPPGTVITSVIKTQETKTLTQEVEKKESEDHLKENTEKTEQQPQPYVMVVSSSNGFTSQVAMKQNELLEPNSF
# In short: as §1
# [4] = biological target: T3, EHF (Homo sapiens, UniProt Q9NZC4 1-300)
# T3 sequence: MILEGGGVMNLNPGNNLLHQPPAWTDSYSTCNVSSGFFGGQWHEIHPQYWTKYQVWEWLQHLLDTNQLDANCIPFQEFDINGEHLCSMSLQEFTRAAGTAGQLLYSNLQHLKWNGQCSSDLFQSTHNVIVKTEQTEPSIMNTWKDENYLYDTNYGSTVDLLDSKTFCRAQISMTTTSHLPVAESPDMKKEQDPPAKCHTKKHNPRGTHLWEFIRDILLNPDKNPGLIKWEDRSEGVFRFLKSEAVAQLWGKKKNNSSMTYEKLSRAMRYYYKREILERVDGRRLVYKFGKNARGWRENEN
# In short: as §1
# [5] = biological target: SPI1 (Homo sapiens, UniProt P17947 1-270)
# In short: as §1
# [6] = biological target: SPIB (Homo sapiens, UniProt Q01892 1-262)
# SPIB, sequence (Q01892 whole entry): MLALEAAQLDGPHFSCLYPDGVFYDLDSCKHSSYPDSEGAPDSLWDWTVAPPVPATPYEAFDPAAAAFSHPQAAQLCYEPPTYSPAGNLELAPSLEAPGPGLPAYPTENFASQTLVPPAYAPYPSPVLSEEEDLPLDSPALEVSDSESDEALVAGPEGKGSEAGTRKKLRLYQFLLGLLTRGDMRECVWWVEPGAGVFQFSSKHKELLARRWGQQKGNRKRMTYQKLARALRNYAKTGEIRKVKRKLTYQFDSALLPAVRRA
# In short: as §1
# [7] = biological target: T4, FEV (Homo sapiens, UniProt Q99581 1-238)
# T4 sequence: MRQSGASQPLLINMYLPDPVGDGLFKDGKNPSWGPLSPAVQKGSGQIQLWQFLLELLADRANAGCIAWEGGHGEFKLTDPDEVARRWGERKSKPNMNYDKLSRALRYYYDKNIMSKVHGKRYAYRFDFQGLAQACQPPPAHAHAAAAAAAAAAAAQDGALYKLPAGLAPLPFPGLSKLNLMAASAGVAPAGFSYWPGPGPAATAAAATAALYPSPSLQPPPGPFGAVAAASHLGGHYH
# In short: as §1
# [8] = biological target: ETV5 (Homo sapiens, UniProt P41161 1-510)
# ETV5, sequence (P41161 whole entry): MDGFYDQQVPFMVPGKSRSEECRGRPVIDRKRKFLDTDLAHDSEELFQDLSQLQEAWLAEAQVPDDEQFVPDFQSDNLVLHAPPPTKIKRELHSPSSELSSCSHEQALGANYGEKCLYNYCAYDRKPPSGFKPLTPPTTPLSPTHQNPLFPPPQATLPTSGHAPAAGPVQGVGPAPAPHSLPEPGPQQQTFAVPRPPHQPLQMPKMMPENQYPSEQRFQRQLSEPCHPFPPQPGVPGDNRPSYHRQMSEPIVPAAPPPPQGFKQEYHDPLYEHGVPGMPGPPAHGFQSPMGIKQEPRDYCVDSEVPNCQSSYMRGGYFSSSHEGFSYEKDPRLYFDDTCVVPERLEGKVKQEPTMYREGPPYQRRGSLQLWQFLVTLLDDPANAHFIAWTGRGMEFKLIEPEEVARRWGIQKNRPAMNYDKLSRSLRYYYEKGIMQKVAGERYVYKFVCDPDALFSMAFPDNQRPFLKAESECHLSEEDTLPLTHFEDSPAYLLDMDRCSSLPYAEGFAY
# In short: as §1
# [9] = biological target: ELF4 (Homo sapiens, UniProt Q99607 1-663)
# ELF4, sequence (Q99607 whole entry): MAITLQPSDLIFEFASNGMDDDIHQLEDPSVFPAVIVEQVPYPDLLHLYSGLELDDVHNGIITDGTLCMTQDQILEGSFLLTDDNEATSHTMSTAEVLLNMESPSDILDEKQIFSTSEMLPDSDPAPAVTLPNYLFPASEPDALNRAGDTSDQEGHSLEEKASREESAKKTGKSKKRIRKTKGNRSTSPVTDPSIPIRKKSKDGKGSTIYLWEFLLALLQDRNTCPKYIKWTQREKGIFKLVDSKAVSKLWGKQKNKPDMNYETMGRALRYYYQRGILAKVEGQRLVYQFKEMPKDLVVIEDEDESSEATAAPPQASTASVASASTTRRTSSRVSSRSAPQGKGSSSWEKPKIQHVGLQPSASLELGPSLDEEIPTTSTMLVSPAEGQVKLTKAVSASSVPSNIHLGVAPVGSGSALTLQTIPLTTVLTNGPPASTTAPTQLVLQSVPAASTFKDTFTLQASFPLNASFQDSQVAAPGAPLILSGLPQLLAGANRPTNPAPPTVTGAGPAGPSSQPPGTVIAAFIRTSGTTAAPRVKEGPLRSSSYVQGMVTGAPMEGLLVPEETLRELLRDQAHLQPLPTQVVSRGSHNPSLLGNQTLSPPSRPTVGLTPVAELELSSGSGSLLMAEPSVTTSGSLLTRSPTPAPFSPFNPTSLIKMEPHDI
# In short: as §1
# [10] = biological target: T5, ELK4 (Homo sapiens, UniProt P28324-2 1-405)
# T5 sequence: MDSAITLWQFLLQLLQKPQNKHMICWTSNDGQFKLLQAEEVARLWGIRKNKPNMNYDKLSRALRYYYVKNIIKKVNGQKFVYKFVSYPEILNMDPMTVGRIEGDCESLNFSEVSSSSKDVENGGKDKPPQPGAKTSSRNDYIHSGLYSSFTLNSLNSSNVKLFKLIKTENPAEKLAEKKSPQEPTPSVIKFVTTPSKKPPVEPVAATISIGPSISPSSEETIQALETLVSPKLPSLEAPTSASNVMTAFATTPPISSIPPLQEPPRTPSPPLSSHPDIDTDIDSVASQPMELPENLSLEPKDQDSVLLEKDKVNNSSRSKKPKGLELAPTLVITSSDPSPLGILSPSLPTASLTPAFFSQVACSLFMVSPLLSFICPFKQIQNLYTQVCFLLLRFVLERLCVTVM
# In short: as §1
# [11] = biological target: T6, ELF3 (Homo sapiens, UniProt P78545 1-371)
# T6 sequence: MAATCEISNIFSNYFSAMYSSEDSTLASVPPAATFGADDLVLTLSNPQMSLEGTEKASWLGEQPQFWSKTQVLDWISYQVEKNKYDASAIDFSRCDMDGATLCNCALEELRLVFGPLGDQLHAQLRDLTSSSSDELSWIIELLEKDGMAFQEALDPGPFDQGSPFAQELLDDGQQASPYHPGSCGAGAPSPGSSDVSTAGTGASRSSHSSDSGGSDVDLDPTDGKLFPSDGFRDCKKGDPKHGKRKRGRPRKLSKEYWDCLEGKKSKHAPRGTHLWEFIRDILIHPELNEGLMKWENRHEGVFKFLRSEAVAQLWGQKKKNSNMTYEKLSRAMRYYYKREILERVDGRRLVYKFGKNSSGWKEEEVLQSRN
# In short: as §1
# [12] = biological target: ETV1 (Homo sapiens, UniProt P50549 1-477)
# ETV1, sequence (P50549 whole entry): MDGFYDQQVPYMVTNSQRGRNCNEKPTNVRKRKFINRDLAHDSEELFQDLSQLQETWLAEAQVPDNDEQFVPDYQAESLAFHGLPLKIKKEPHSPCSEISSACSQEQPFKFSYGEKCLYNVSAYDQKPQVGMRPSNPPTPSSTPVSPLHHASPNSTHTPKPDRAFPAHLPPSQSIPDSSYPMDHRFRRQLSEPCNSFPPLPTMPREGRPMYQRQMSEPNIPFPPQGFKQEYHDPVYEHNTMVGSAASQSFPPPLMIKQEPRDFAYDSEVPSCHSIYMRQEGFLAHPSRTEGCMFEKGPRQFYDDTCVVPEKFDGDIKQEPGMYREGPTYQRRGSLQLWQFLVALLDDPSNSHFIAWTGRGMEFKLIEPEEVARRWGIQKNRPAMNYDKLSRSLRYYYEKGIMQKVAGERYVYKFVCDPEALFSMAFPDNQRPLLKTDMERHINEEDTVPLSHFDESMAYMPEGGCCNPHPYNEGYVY
# In short: as §1
# [13] = biological target: T7, ERF (Homo sapiens, UniProt P50548 1-548)
# T7 sequence: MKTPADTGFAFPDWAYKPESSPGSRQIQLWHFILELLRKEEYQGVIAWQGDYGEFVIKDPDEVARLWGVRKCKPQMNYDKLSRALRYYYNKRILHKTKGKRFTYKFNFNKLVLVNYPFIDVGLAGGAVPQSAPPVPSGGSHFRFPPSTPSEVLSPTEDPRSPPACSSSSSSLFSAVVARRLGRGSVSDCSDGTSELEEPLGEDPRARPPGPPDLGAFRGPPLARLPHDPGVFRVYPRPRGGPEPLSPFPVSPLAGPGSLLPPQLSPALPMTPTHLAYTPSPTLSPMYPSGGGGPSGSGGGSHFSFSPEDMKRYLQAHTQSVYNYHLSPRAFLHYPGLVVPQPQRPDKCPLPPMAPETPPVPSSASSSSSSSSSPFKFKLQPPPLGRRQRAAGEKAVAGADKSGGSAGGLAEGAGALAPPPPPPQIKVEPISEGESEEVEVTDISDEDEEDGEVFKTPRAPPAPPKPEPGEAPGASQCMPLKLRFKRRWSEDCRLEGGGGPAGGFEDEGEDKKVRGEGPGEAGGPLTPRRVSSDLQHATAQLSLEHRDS
# In short: as §1
# [14] = biological target: T8, ETV3L (Homo sapiens, UniProt Q6ZN32 1-361)
# T8 sequence: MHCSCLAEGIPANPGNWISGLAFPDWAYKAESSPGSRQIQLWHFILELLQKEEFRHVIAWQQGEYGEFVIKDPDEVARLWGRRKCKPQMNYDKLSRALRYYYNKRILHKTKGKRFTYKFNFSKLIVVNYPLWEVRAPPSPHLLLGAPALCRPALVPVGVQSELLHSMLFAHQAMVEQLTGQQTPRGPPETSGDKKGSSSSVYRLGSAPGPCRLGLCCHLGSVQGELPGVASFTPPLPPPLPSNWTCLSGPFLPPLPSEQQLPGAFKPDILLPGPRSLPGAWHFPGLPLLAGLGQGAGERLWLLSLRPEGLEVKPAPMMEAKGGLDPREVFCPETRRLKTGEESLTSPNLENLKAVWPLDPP
# In short: as §1
# [15] = biological target: T9, ETS2 (Homo sapiens, UniProt P15036 1-469)
# T9 sequence: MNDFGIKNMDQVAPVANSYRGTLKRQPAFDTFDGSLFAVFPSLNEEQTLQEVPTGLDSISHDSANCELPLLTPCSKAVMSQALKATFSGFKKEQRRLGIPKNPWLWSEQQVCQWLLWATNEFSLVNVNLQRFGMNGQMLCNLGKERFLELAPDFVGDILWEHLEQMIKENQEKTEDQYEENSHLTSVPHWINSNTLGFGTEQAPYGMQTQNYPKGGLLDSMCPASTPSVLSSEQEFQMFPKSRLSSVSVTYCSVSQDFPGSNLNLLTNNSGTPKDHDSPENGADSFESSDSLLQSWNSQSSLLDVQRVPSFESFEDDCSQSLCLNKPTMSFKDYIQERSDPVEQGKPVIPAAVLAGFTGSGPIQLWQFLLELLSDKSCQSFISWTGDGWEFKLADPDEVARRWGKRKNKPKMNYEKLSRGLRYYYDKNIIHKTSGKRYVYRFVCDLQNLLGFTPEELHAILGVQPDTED
# In short: as §1
# [16] = biological target: T10, SPDEF (Homo sapiens, UniProt O95238 1-335)
# T10 sequence: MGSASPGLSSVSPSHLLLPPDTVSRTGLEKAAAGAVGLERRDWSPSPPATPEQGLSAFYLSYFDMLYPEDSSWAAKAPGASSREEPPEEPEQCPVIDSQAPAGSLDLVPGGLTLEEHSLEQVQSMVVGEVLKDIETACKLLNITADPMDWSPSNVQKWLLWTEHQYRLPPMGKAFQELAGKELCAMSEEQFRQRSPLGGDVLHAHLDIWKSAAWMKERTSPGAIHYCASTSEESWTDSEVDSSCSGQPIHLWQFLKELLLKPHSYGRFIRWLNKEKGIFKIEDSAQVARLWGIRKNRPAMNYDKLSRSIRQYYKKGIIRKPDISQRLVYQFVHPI
# In short: as §1
# [17] = biological target: T11, ETV7 (Homo sapiens, UniProt Q9Y603 1-341)
# T11 sequence: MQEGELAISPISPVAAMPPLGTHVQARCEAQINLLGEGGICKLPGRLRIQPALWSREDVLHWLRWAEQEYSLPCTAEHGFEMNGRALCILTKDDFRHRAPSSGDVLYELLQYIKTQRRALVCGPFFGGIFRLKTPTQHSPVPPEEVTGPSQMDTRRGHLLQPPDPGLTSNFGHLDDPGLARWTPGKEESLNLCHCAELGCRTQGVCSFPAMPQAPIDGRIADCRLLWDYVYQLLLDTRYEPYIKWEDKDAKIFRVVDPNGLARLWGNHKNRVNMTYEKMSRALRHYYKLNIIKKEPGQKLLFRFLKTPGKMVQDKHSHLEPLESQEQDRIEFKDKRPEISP
# In short: as §1
# [18] = biological target: T12, ETV3 (Homo sapiens, UniProt P41162-2 1-143)
# T12 sequence: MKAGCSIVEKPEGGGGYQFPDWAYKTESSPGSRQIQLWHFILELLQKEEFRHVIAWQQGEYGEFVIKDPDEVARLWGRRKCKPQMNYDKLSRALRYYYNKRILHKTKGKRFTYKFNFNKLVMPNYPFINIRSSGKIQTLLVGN
# In short: as §1
# [19] = biological target: ETV6 (Homo sapiens, UniProt P41212 1-452)
# ETV6, sequence (P41212 whole entry): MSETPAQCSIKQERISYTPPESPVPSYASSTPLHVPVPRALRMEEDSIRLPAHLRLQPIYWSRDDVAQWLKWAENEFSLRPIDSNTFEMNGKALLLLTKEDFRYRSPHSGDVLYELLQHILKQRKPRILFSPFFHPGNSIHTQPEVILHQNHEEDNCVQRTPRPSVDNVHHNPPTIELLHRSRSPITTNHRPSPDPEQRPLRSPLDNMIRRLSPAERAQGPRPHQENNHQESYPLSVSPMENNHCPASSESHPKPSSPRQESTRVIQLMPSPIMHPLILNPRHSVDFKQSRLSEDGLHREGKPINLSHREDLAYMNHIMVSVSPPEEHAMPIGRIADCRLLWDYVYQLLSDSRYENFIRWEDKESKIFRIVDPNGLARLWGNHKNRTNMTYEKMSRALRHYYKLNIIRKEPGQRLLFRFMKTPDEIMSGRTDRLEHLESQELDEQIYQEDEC
# In short: as §1
sequence,measurement,setting,value
CATTAA,binding signal,[1],"1 fold enrichment (6-mer frequency, TF over GST control)"
same,binding signal,[2],"1.12 fold enrichment (6-mer frequency, TF over GST control)"
same,binding signal,[3],"1.07 fold enrichment (6-mer frequency, TF over GST control)"
same,binding signal,[4],"1.01 fold enrichment (6-mer frequency, TF over GST control)"
same,binding signal,[5],"1.04 fold enrichment (6-mer frequency, TF over GST control)"
same,binding signal,[6],"1.04 fold enrichment (6-mer frequency, TF over GST control)"
same,binding signal,[7],"1.01 fold enrichment (6-mer frequency, TF over GST control)"
same,binding signal,[8],"1.07 fold enrichment (6-mer frequency, TF over GST control)"
same,binding signal,[9],"1.07 fold enrichment (6-mer frequency, TF over GST control)"
same,binding signal,[10],"1.02 fold enrichment (6-mer frequency, TF over GST control)"
same,binding signal,[11],"1.05 fold enrichment (6-mer frequency, TF over GST control)"
same,binding signal,[12],"1.12 fold enrichment (6-mer frequency, TF over GST control)"
same,binding signal,[13],"1.1 fold enrichment (6-mer frequency, TF over GST control)"
same,binding signal,[14],"1.1 fold enrichment (6-mer frequency, TF over GST control)"
same,binding signal,[15],"1.04 fold enrichment (6-mer frequency, TF over GST control)"
same,binding signal,[16],"1.01 fold enrichment (6-mer frequency, TF over GST control)"
same,binding signal,[17],"1.05 fold enrichment (6-mer frequency, TF over GST control)"
same,binding signal,[18],"1.02 fold enrichment (6-mer frequency, TF over GST control)"
same,binding signal,[19],"1.03 fold enrichment (6-mer frequency, TF over GST control)"
